The campaign covered roughly 48,000 compounds. About 1,200 (2.5%) were called active. Not shown: some 2% with an inconclusive outcome. This excerpt belongs to a sample that is enriched for actives. A number with no mark means an inactive call.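 How the source made its calls: active means activation of at least 60% and not above a set upper limit (about 1 call in 100 departs from these limits); inconclusive means activation of 40% to 60%, or above that upper limit; inactive means activation under 40%.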

Sequence of Probable G-protein coupled receptor 32 (Homo sapiens) (O75388 whole entry, looked up): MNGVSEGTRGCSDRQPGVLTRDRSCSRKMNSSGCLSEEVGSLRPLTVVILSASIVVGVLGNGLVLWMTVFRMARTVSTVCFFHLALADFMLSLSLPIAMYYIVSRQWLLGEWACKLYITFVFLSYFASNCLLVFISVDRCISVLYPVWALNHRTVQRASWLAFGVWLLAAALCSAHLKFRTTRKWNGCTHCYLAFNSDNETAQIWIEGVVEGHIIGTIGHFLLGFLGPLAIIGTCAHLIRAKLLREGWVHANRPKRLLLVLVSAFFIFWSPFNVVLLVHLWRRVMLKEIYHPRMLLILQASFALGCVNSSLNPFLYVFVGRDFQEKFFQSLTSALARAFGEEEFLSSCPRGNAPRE

This assay deals with Probable G-protein coupled receptor 32 (Homo sapiens) (UniProt O75388). Kind of assay: qHTS for Agonists of Human Resolvin D1 Receptor DRV1. As to conditions: CHO-K1 GPR32 beta-arrestin PathHunter luminescence, 90 min; at 76.9 µM; stronger effect = higher value; zero percent set by DMSO-only wells. An excerpt:
Endogenous resolution of inflammation is known to be transduced through various GPCRs and their natural mediators of lipid nature. Resolvin D1 (RvD1) is one of the active players in resolution of acute inflammation through regulation of anti-inflammatory pathways; it is known to enhance phagocytosis of human macrophages, limits neutrophils infiltration, etc. […] The search for GPR32-activating small molecules with anti-inflammatory effects similar to its natural omega-3 derivative ligand in order to use them as research tools for further studies of inflammation and its resolution was the goal of this screening project. For primary screening assay, we used CHO-K1 GPR32 beta-arrestin cell line (DiscoveRx, #93-0321C2A) and the PathHunter(R) beta-Arrestin Assay (DiscoveRx) which measures recruitment of beta-arrestin to the GPR32 and generates chemiluminescent signal. These engineered cells stably transfected with GPR32 co-express GPR32-fused small 42-amino acid fragment of beta-Gal called ProLinktrade mark, and […] -tagged beta-Arrestin fusion protein. When GPR32 is activated by a ligand, it stimulates binding of beta -Arrestin to ProLink-tagged GPR32, and two parts of beta-Gal complement forming a functional enzyme. Upon substrate (PathHunter(R) Detection reagent) addition, beta-Gal hydrolyzes it and generates a chemiluminescent signal.
The cells were thawed and plated in thawing media containing F-12 HAM (Invitrogen, #11765-054), 10% FBS (Invitrogen, #10082), 1x Glutamine, and 1x Pen/Strep onto the 175-mm flask for 24 hours. Then, thawing media was replaced with Growth media which contains 800microg/mL Geneticin (Invitrogen, #10131) and 300microg/mL Hygromycin B (Invitrogen, #10687) in addition to described above. For the assay, the cells were harvested at ~80% confluent stage with Cell Dissociation buffer (Gibco, #13151), and seeded at 2,500 cells/ 3microL/well in assay media (PathHunter(R) Cell Plating Reagent, DiscoverX, #93-0563R1B) using MultiDrop Combi dispenser (Thermo Scientific, Logan, UT) onto white solid bottom tissue culture-treated 1536-well plates (Greiner # 789173-F) and allowed to attach overnight at 37 degrees C, 95% humidity, 5% CO2, . Next, 23nL/well of compound solutions in DMSO were added with a Pin Tool (Kalypsis, San Diego, CA) to the assay plates. As the basal control (EC0), 23 nL/well of DMSO was used on each plate. The cells were incubated in the presence of compounds or DMSO for 90 minutes at 37 degrees C, 5% CO2. Subsequently, 1.5microL/well of PathHunter(R) Detection Reagent prepared per the manufacturer's instructions was added to the assay plates with BioRAPTR FRDtrade mark dispenser (Beckman Coulter, San Francisco, CA) and incubated for 1 hour at ambient temperature prior to the measurement of the luminescent signal on ViewLux(R) uHTS Microplate Imager (Perkin Elmer, Waltham, MA).
(Quantitative high-throughput screening tests each substance at several concentrations.)
Regarding `c1ccc2c(c1)[I+]c1ccccc1-2`, the activation was 85.7% (active).

Consider `CC1=C(C(=O)O)N2C(=O)[C@@H](N)[C@H]2SC1`, for which the activation was -12.7%.

In the case of `C=CCN1CCC23c4c5ccc(O)c4O[C@H]2C(=O)CC[C@@]3(O)C1C5` (stereo not given in full), the activation is -10.4%.

Take `CCOC(=O)c1ncn2c1[C@@H]1CCCN1C(=O)c1cc(OC)ccc1-2`: the activation was -9.3%.

On to `NCCc1ccc(S(=O)(=O)F)cc1`, for which the activation is 14.4%.

As for `Cc1nnc(NC(=O)c2cccn(Cc3cccc(F)c3)c2=O)s1`, the activation is 23.9%.

With `CC[N+]1(CCOC(=O)C(O)(c2ccccc2)c2ccccc2)CCCCC1`, the activation is -7.19%.

Regarding `Nc1ccc([N+](=O)[O-])cc1`, the activation is -34.8%.

For the molecule `O=S(=O)(O)C(F)(F)C(F)(F)C(F)(F)C(F)(F)F`, the activation was 94.8% (active).

For the molecule `CC1N=C(N)OC1c1ccccc1` (stereo not given), the activation is -12.2%.
